From PubChem BioAssay (Tox21)
Unmarked numbers belong to inactive results. Where a call stands in place of a potency, no number is given. Activity calls are given as the source filed them. Calls follow the shape of the dose curve; as a rule, active = well fitted curve in the direction sought with a large enough effect in the repeat runs; inconclusive = weak or mixed curves; inactive = flat fitted curve, though single readings scatter.

assay: qHTS assay to test for compound auto fluorescence at 535 nm (green) in HepG2 cell free culture (AID 720686); details: Cell-free medium, green autofluorescence 485/535 nm; series mostly up to 91.3 µM
Source text: U.S. Tox21 Program National Center for Advancing Translational Sciences [NCATS] NIH Chemical Genomics Center [NCGC] U.S. Environmental Protection Agency [EPA] National Institutes of Environmental Health Sciences [NIEHS] National Toxicology Program [NTP] U.S. Food and Drug Administration [FDA] Tox21 Assay Overview: Compound auto fluorescence often interferes with screening of the compound library against various biological targets and signaling pathways. Some of these compounds may have fluorophoric properties. Such properties may interfere with the assay outputs resulting in false positives and/or negatives. To decrease such complications and ensure the compound activities are relevant in terms of biological response, the Tox21 10K compound library was screened for auto fluorescence. From the fluorophores used as reporter signals in our screening assays, the auto fluorescence equivalencies of compounds against three fluorophores have been evaluated: Triamterene, Fluorescein and Rose Bengal sodium for blue, green and red fluorescence, respectively. The fluorescence intensities were measured using Excitation/Emission wavelengths at 405/460nm, 485/535nm and 540/590nm for blue, green and red labels, respectively. This assay includes the green fluorescence data.
Tox21 Assay Protocol Summary: 5 uL of culture medium (MEM containing 10% FBS) per well was dispensed into black wall/clear bottom 1536-well plates using a Multidrop Combi Dispenser (ThermoFisher Scientific, Waltham, MA). After 23 nL compound or DMSO vehicle was transferred into assay plate by a pintool work station (Kalypsys, San Diego, CA), fluorescence intensities in the assay plates were measured by an Envision (PerkinElmer, Shelton, CT) plate reader using three labels for measuring blue, green and red fluorescence at […] 460, 535 and 590nm respectively.
Potency is read from the fitted curve at half-maximal effect; tags tell the direction and shape of the fitted curve or compound fluorescence and quenching.

SMILES	Potency	fluorescence, % of fluorescein control
O=c1oc2cc(O)ccc2c2oc3cc(O)ccc3c12	inactive	–
CCCCCCCCCCCCCCCC[N+](C)(C)CC	inactive	–
C1CCC(SSC2CCCCC2)CC1	inactive	–
O=C1C(c2[nH]c3ccc(S(=O)(=O)O)cc3c2O)=Nc2ccc(S(=O)(=O)O)cc21	inactive	–
c1ccc(C(O[C@@H]2CCCN(CCc3ccc4c(c3)OCO4)C2)c2ccccc2)cc1	inactive	–
O=c1[nH]c2ccccc2n1CCCN1CCN(C(c2ccccc2)c2ccccc2)CC1	inactive	–
O=C(O)O	–	0.0195% [at 3.72 µM]
CCCCCCCCCCCC(=O)OCC(C)OC(=O)CCCCC(=O)O (stereo not given)	inactive	–
Cc1cc(C(C#N)c2ccc(Cl)cc2)c(Cl)cc1NC(=O)c1cc(I)cc(I)c1O (stereo not given)	inactive	–
CCN(CC)C(=O)c1cc(S(=O)(=O)Cc2ccccc2)c(N2CCC(c3ccccc3)CC2)cc1N(CC)CCN(C)C	inactive	–
CN(C)c1ccc(C(=C2C=CC(=[N+](C)C)C=C2)c2ccc(N(C)C)cc2)cc1	inactive	–
O=C1OC2(c3ccc(O)cc3Oc3cc(O)ccc32)c2ccc(N=C=S)cc21	35.5 µM [fluorescent] (active)	–
COc1c(C)c2c(c(O)c1C/C=C(\C)CCC(=O)OCCN1CCOCC1)C(=O)OC2	inactive	–
CCCCC(CC)COC(=O)CCCCC(=O)OCc1ccccc1 (stereo not given)	inactive	–
CCCCCCCCCCCCOCCOCCOCCOCCOCCOCCOCCOCCOCCO	inactive	–
CCCC(=O)OCCc1ccccc1	inactive	–
O=C(/C=C/c1ccccc1)OC/C=C/c1ccccc1	inactive	–
COC(=O)Nc1nc2ccc(C(=O)c3ccccc3)cc2[nH]1	–	0.0619% [at 18.6 µM]
CCC(=O)OC(=O)CC	inactive	–
CCC(CC)(CC(=O)Nc1cccc(/C=C/c2nc(C3CCC3)cs2)c1)C(=O)O	inactive	–

SMILES	Potency	fluorescence, % of fluorescein control
O=C1c2ccccc2C(=O)N1SC1CCCCC1	inactive	–
CCO[C@@H]1O[C@H](C(COCc2ccccc2)OCc2ccccc2)[C@H](OCc2ccccc2)[C@H]1O (stereo not given in full)	–	-0.102% [at 18.6 µM]
O=C1CCCCCCCCCCCCCCCO1	inactive	–
CC1=CCC(=C(C)C)CC1	inactive	–
OCCN1CCN(CCCN2c3ccccc3Sc3ccc(C(F)(F)F)cc32)CC1	inactive	–
CC(N=C(NC#N)Nc1ccncc1)C(C)(C)C (stereo not given)	inactive	–
C/C=C/C=C/COC(=O)C(C)C	inactive	–
CCO[Si](OCC)(OCC)OCC	inactive	–
C=C(C)C(=O)OCCCCCCCCCC	inactive	–
O=c1[nH]c(=O)n([C@H]2C[C@H](O)[C@@H](CO)O2)cc1F	inactive	–
c1ccsc1	inactive	–
CCCNCCC	inactive	–
CC(C)Cn1cnc2c(N)nc3ccccc3c21	inactive	–
S=C([S-])NCCNC(=S)[S-].S=C([S-])NCCNC(=S)[S-].[Mn+2].[Zn+2]	inactive	–
O=S(=O)(O)c1ccc(Nc2nc(Nc3ccc(/C=C/c4ccc(Nc5nc(Nc6ccc(S(=O)(=O)O)cc6)nc(N(CCO)CCO)n5)cc4S(=O)(=O)O)c(S(=O)(=O)O)c3)nc(N(CCO)CCO)n2)cc1	inactive	–
CCn1c2ccccc2c2cc([N+](=O)[O-])ccc21	inactive	–
CC(C)(c1cc(Br)c(OCC(Br)CBr)c(Br)c1)c1cc(Br)c(OCC(Br)CBr)c(Br)c1 (stereo not given)	inactive	–
CC(=O)[C@H]1CC[C@H]2[C@@H]3CCC4=CC(=O)CC[C@]4(C)[C@H]3CC[C@]12C	inactive	–
CC1(C)CC(O)CC(C)(C)N1	inactive	–
CC(C)NC[C@@H](O)COc1ccc(CC(N)=O)cc1	inactive	–
